Laboratory results published in PubChem BioAssay AID1454 (National Center for Advancing Translational Sciences (NCATS), 2008).
The whole screen tested about 130,000 compounds, of which about 550 (0.42%) were called active. Inconclusive results (about 4%) are left out. The call rests on the fitted dose curve; in most records, active means well fitted inhibition curve with a large enough effect; inconclusive means small, poorly fitted or top-dose-only effect, or effect the other way; inactive means flat fitted curve, though single readings scatter. Only a selection was taken, and actives are over-represented in it overall.
Potency means the concentration at half of the fitted maximal effect.

Experiment: qHTS Assay for Inhibitors of the ERK Signaling Pathway using a Homogeneous Screening Assay; Stimulation with EGF; further: nearly all actives have a fitted effect of over 55% in size;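 on activity change, negative = inhibition: plate controls were stimulated vehicle wells for no effect and unstimulated vehicle basal for full effect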
Details: HEK293-V1b, EGF-stimulated phospho-ERK AlphaScreen; series mostly up to 11.5 µM; activity change, negative = inhibition: at the top concentration
How it was run: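 HEK293 cells stably expressing V1b receptor, serum-reduced (1% FBS) overnight, got compound for 30 min at 37C, then 25 nM EGF for 5 min. Lysate phospho-ERK read by AlphaScreen SureFire; AC50 from Hill fits.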
In the case of COc1ccc(NC(=S)NCCNC(C)=O)cc1, the “activity change, negative = inhibition” value is reported as -28.6% (inactive). In the case of CCC(C)NC(=O)CN(C1CCCCC1)S(C)(=O)=O (configuration not stated), the “activity change, negative = inhibition” value is reported as -0.213% (inactive). With COC(=O)c1ccccc1NC(=S)NC(=O)c1ccccc1F the “activity change, negative = inhibition” value was -0.514% (inactive). In the case of CCn1c(SCc2cc(=O)n3ccsc3n2)nc2ccccc21, the “activity change, negative = inhibition” value is reported as 1.03% (inactive). With NS(=O)(=O)c1ccc(CCNC(=O)c2ccc(Cl)cc2[N+](=O)[O-])cc1 the “activity change, negative = inhibition” value was -7.68% (inactive). With CC(=O)Nc1ccc(NC(=O)CSc2ncnc3c2cnn3Cc2ccccc2)cc1 the “activity change, negative = inhibition” value was 10.3% [at 57.5 µM] (inactive). With O=C(COC(=O)c1ccccc1)Nc1cccc(S(=O)(=O)N2CCOCC2)c1 the “activity change, negative = inhibition” value was -7.82% (inactive). In the case of COc1ccc(NC(=S)NCCN2CCC(C)CC2)cc1, the “activity change, negative = inhibition” value is reported as 23.5% (inactive). For COc1ccccc1Cn1c(CO)nc2ccccc21, the “activity change, negative = inhibition” value was -2.95% [at 57.5 µM] (inactive). With COc1ccc(N=Nc2ccc(O)c(P(=O)(c3ccccc3)c3ccccc3)c2)cc1 the “activity change, negative = inhibition” value was -14.3% [at 57.5 µM] (inactive). In the case of CN(C)c1ccc(Nc2c3c4c(cccc4n(C)c2=O)C(=O)c2ccccc2-3)cc1, the Potency is reported as 3.16 µM (active). In the case of Oc1ccc2ccccc2c1C=Nc1ccccc1, the “activity change, negative = inhibition” value is reported as 10.2% [at 57.5 µM] (inactive). In the case of C/C(=N/NC(=O)c1ccn(C)n1)c1ccncc1, the “activity change, negative = inhibition” value is reported as 5.86% [at 57.5 µM] (inactive). With CCOC(=O)c1c(C)[nH]c2c1-c1ccccc1C(=O)C2=O the “activity change, negative = inhibition” value was -6.6% (inactive). With COC(=O)/C=C(\Oc1ccccc1)C1(O)CCCCC1 the “activity change, negative = inhibition” value was 9.88% [at 57.5 µM] (inactive). For CC1(C)CC(=O)C(CC(=O)N2CCC(Cc3ccccc3)CC2)C(=O)C1, the “activity change, negative = inhibition” value was 1.38% (inactive). With O=C(Nc1ccc2oc(-c3ccccc3F)nc2c1)c1ccco1 the “activity change, negative = inhibition” value was 0.33% (inactive). In the case of CCN(CC)CCCNC(=O)Cn1cnc2sc(C)c(S(=O)(=O)N3CCN(c4ncccn4)CC3)c2c1=O, the “activity change, negative = inhibition” value is reported as -2.86% (inactive). For CCOC(=O)N1CCN(CC(=O)Nc2ccc(F)cc2)CC1, the “activity change, negative = inhibition” value was 11.2% (inactive). In the case of O=C(O)c1n[nH]nc1-c1ccccc1, the “activity change, negative = inhibition” value is reported as -3% (inactive). In the case of CC(=O)Nc1cccc(-c2nc3ccccc3s2)c1C, the “activity change, negative = inhibition” value is reported as -1.53% (inactive). In the case of CC(CO)NCC12CC3CC(CC(C3)C1)C2 (configuration not stated), the “activity change, negative = inhibition” value is reported as -23.6% (inactive). For COCCCNC(=S)N(Cc1ccccc1)Cc1ccc(F)cc1, the “activity change, negative = inhibition” value was 0.532% (inactive). With O=C(NCCc1ccccn1)c1cccnc1Oc1ccc(Cl)cc1 the “activity change, negative = inhibition” value was 0.556% [at 57.5 µM] (inactive). For CCN(CC)CCNC(=O)c1ccc(NS(=O)(=O)c2ccc3c(c2)OCCO3)cc1, the “activity change, negative = inhibition” value was -2.24% (inactive). For CS(=O)(=O)N(CC(=O)N1CCCC1)Cc1ccccc1, the “activity change, negative = inhibition” value was -2.52% (inactive). With CC(C)N(Cc1nc(-c2ccc3c(c2)OCO3)no1)CC1CCC(=O)N1 (configuration not stated) the “activity change, negative = inhibition” value was 4.58% (inactive). In the case of O=C(CSc1nc2ccccc2s1)Nc1ccc(C(=O)O)cc1, the “activity change, negative = inhibition” value is reported as 8.22% [at 57.5 µM] (inactive). For Oc1ccc2ccccc2c1N=Nc1nccs1, the Potency was 12.6 µM (active). For CCC/C(C)=N\Nc1nc2c(c(=O)n(C)c(=O)n2C)n1C, the “activity change, negative = inhibition” value was 2.86% [at 57.5 µM] (inactive). With O=C(CCCNS(=O)(=O)c1cccc2nsnc12)NCCN1CCN(c2ccccc2F)CC1 the “activity change, negative = inhibition” value was -6.43% (inactive). With CCOc1ccc(C2NC(=S)NC3=C2CCc2ccccc23)cc1 (configuration not stated) the “activity change, negative = inhibition” value was 0.15% [at 57.5 µM] (inactive).
